Measurements as given in ChEMBL document CHEMBL2218924, “A broad activity screen in support of a chemogenomic map for kinase signalling research and drug discovery” (Biochem J, 2013).

Tests used:
[1] = target: Homeodomain-interacting protein kinase 2 (Homo sapiens) (UniProt Q9H2X6); conditions: at 10 µM
[2] = target: Homeodomain-interacting protein kinase 3 (Homo sapiens) (UniProt Q9H422); conditions: at 1 µM
[3] = target: Homeodomain-interacting protein kinase 3 (Homo sapiens) (UniProt Q9H422); conditions: at 10 µM
[4] = target: T1, Serine/threonine-protein kinase haspin (Homo sapiens) (UniProt Q8TF76); conditions: at 1 µM
T1 sequence (whole entry): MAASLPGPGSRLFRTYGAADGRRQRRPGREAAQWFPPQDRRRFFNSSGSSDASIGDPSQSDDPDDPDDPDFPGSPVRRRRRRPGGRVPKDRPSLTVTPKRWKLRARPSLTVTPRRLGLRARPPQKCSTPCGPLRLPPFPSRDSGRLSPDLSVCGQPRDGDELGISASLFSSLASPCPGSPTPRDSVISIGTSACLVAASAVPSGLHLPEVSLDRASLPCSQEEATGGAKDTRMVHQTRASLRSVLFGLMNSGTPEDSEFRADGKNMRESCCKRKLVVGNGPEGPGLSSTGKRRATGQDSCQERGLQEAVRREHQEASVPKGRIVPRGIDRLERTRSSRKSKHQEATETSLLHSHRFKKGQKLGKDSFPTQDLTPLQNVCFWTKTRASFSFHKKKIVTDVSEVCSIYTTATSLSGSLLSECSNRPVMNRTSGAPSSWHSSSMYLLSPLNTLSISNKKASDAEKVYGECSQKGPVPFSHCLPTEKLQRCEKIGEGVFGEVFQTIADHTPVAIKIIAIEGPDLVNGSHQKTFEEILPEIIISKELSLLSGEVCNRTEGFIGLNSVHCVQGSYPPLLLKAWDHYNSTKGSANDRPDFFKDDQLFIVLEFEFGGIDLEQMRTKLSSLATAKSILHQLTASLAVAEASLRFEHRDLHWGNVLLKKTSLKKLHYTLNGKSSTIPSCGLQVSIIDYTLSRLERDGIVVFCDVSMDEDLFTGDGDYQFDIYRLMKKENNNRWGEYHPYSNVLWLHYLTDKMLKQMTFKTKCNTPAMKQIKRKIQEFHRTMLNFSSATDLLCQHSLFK

[5] = target: T1, Serine/threonine-protein kinase haspin (Homo sapiens); conditions: at 10 µM
[6] = target: Tyrosine-protein kinase HCK (Homo sapiens) (UniProt P08631); conditions: at 1 µM
Chain of Tyrosine-protein kinase HCK (Homo sapiens) (P08631 2-526 limits assumed): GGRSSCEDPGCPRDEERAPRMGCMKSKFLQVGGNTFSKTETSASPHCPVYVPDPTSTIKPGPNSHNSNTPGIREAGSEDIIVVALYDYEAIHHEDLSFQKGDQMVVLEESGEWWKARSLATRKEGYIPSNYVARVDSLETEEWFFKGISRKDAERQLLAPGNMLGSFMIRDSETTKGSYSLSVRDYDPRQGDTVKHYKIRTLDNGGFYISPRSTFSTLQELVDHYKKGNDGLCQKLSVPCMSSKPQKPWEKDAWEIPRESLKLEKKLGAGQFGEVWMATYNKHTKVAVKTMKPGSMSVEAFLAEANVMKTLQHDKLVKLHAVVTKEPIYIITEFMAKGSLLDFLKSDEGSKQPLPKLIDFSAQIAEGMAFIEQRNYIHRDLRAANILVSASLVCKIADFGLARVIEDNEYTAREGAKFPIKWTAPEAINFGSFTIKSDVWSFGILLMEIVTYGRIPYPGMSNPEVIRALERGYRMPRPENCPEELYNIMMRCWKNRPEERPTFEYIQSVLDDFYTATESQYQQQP

[7] = target: Tyrosine-protein kinase HCK (Homo sapiens) (UniProt P08631); conditions: at 10 µM
[8] = target: Tyrosine-protein kinase HCK (Homo sapiens) (UniProt P08631); conditions: at 1 µM; remark: listed apart in the source
[9] = target: Tyrosine-protein kinase HCK (Homo sapiens) (UniProt P08631); conditions: at 10 µM; remark: listed apart in the source
[10] = target: Insulin-like growth factor 1 receptor (Homo sapiens) (UniProt P08069); conditions: at 1 µM
Chain of Insulin-like growth factor 1 receptor (Homo sapiens) (P08069 31-736 limits assumed): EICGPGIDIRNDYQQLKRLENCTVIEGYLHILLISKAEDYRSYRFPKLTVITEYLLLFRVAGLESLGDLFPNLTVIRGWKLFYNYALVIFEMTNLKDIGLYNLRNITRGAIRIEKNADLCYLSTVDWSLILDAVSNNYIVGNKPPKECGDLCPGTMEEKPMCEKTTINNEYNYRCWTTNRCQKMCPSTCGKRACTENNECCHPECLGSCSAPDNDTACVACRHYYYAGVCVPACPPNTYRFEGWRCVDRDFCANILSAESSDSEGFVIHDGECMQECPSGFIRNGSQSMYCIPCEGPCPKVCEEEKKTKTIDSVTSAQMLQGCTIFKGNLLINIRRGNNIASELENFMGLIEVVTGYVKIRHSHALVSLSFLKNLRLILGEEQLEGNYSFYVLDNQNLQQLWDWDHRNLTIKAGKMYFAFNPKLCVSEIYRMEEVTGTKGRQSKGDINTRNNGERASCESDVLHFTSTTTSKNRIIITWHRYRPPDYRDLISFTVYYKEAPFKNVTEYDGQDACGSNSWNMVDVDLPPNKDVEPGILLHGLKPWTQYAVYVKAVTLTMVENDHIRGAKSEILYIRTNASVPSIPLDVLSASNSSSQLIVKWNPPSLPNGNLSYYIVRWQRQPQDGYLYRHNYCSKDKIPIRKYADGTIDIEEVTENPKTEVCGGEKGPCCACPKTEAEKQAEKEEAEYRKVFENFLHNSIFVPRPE
Chain of Insulin-like growth factor 1 receptor (Homo sapiens) (P08069 741-1367 limits assumed): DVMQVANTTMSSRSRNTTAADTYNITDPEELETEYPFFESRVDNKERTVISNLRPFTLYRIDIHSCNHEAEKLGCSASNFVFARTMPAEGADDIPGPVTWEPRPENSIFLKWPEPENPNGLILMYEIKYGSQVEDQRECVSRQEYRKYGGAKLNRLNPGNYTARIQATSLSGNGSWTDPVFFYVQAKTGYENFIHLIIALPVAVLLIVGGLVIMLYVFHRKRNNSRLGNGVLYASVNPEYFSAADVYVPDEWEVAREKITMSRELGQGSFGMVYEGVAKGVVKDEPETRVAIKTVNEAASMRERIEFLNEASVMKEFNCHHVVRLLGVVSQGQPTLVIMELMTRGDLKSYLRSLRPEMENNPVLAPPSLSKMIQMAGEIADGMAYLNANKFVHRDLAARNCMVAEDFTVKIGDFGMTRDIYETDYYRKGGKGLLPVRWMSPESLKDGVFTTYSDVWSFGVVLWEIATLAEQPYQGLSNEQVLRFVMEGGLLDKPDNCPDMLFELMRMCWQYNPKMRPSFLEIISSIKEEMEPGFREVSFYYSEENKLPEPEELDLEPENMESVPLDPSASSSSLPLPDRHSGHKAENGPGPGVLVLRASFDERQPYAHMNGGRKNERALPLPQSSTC

Chain of Homeodomain-interacting protein kinase 2 (Homo sapiens) (Q9H2X6 whole entry, looked up): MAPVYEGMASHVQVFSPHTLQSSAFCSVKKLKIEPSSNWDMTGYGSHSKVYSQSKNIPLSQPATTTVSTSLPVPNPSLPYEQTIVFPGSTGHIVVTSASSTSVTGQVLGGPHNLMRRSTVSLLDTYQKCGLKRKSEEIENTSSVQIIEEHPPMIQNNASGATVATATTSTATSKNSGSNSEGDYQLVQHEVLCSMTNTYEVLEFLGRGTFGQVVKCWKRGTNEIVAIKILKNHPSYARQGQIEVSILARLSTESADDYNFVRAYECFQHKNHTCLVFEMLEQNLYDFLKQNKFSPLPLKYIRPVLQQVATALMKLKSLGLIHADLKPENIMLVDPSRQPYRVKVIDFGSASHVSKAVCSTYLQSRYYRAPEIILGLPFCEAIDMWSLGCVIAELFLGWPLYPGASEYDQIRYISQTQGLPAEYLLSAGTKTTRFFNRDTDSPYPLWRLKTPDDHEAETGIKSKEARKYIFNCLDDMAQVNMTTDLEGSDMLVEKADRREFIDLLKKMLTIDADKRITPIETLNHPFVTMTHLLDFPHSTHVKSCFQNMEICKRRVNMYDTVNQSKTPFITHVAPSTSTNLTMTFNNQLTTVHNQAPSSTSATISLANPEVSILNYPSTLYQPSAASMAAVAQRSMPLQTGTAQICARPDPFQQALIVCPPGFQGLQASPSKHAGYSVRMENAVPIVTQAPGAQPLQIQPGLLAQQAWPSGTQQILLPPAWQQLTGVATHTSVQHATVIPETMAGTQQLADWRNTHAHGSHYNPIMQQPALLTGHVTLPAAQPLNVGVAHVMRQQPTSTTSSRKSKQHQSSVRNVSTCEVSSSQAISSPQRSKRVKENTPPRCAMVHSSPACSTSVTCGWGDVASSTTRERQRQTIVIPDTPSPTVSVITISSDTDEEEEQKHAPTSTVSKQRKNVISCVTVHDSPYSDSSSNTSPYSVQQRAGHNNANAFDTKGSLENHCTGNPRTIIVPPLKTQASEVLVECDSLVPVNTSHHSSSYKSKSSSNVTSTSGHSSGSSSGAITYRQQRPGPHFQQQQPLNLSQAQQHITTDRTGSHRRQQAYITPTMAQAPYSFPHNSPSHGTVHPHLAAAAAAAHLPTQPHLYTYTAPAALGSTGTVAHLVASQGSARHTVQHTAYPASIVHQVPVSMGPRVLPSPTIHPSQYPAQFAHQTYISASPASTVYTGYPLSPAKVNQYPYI
Chain of Homeodomain-interacting protein kinase 3 (Homo sapiens) (Q9H422 whole entry, looked up): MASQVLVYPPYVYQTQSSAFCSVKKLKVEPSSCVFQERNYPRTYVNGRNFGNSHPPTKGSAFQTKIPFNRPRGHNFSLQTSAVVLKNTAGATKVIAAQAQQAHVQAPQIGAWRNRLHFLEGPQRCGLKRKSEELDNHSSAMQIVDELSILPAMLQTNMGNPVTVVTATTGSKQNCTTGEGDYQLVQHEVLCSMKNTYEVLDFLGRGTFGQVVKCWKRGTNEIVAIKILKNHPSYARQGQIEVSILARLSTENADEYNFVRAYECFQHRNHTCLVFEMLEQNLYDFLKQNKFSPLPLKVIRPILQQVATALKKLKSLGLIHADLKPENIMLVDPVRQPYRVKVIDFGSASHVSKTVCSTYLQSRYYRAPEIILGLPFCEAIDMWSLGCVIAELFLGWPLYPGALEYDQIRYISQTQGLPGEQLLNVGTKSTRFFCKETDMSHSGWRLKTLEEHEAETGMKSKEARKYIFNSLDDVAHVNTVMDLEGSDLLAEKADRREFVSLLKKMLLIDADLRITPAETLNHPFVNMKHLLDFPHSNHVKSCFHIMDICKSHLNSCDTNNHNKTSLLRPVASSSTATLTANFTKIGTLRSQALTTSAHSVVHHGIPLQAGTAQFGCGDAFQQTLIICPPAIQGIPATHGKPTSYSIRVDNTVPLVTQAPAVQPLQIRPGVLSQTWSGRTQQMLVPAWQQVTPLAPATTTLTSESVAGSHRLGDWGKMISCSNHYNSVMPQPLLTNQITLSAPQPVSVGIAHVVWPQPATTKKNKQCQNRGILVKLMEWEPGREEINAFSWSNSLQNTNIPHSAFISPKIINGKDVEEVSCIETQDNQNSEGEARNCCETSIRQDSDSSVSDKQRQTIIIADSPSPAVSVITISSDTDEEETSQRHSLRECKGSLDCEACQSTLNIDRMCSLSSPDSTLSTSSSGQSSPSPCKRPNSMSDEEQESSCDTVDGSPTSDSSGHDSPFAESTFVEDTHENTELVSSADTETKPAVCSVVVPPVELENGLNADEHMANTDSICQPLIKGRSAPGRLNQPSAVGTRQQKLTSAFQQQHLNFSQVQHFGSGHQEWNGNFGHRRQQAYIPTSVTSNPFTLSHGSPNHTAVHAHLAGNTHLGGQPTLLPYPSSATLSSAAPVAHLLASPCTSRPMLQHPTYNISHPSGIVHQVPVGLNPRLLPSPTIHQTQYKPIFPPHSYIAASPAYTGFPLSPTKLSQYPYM

Compound | residual activity [1] [%] | residual activity [2] [%] | residual activity [3] [%] | residual activity [4] [%] | residual activity [5] [%] | residual activity [6] [%] | residual activity [7] [%] | residual activity [8] [%] | residual activity [9] [%] | residual activity [10] [%]
O=C1NC(=O)c2c1c1c3ccccc3n3c1c1c2c2ccccc2n1C1CCC3O1 | 26 | -2 | -2 | 50 | 22 | 76 | 94 | 92 | 83 | 73
CCn1cnc2c(Nc3cccc(Cl)c3)nc(N[C@@H]3CCCC[C@@H]3N)nc21 | 47 | 99 | 80 | 48 | 3 | 24 | 4 | 24 | 4 | 95
CC(C)[C@H](CO)Nc1nc(Nc2cccc(Cl)c2)c2ncn(C(C)C)c2n1 | 36 | – | 77 | 100 | 94 | 20 | 4 | 30 | 4 | 98
c1cc(-c2cnn3cc(-c4ccc(OCCN5CCCCC5)cc4)cnc23)ccn1 | 14 | – | 45 | 38 | 4 | 64 | 18 | 32 | 4 | –
COc1cc(OC)c(/C=C2\C(=O)Nc3ccccc32)c(OC)c1 | 96 | 103 | 98 | 70 | 61 | 89 | 69 | 93 | – | 93
CCc1nc(-c2ccc(OC)cc2)[nH]c1-c1ccncc1 | – | – | – | 45 | 4 | 72 | 64 | 115 | 104 | 112
C[S+]([O-])c1ccc(-c2nc(-c3ccc(F)cc3)c(-c3ccncc3)[nH]2)cc1 (centres undefined) | 100 | 110 | 102 | 88 | 35 | 105 | 52 | 93 | 61 | 102
COc1ccc2c(c[n+](C)c3c4cc5c(cc4ccc23)OCO5)c1OC | 86 | – | – | – | 69 | 92 | 60 | 95 | 92 | 138
O=c1[nH]c2ccccc2n1C1CCN(Cc2ccc(-c3nc4cc5[nH]cnc5cc4nc3-c3ccccc3)cc2)CC1 | 64 | 97 | 91 | 76 | 49 | 91 | 42 | 102 | 91 | 125
COc1ccc2c(c1)/C(=C/c1cnc[nH]1)C(=O)N2 | – | – | 49 | 37 | 13 | 71 | 33 | – | 49 | –
O=C1c2ccccc2-c2nc3nnnn3nc21 | – | – | – | – | 74 | – | 76 | – | – | 129
CN[C@@H]1C[C@H]2O[C@@](C)([C@@H]1OC)n1c3ccccc3c3c4c(c5c6ccccc6n2c5c31)C(=O)NC4 | – | 74 | 27 | – | – | 0 | – | – | – | –
O=C1Nc2ccc3ncsc3c2/C1=C/c1c[nH]cn1 | 4 | 31 | 4 | 3 | 1 | 58 | 19 | 67 | 24 | 132
COC(=O)[C@@]1(O)C[C@H]2O[C@]1(C)n1c3ccccc3c3c4c(c5c6ccccc6n2c5c31)C(=O)NC4 | -1 | 54 | -4 | 8 | 5 | 3 | 1 | 1 | 4 | 77
N/C(=N\[N+](=O)[O-])N/N=C\c1ccc(-c2cccc([N+](=O)[O-])c2)o1 | 83 | – | – | 97 | 80 | 70 | 49 | – | – | –
O=[N+]([O-])/C=C/c1ccc2c(c1)OCO2 | – | 101 | 99 | 128 | 115 | 85 | 73 | – | 94 | 131
CC(C)(C)c1cc(C=C(C#N)C#N)cc(Br)c1O | 71 | 101 | 98 | 105 | 54 | 77 | 8 | 102 | – | 130
COc1cc2ncnc(Nc3ccc(OCc4ccccc4)cc3)c2cc1OC | 84 | 100 | 96 | 77 | 45 | 35 | 19 | 90 | 83 | 120
